SMARCA2 activ – activators of SMARCA2 function | MG213 cells, MMTV-luciferase reporter, dexamethasone, overnight | activation, % at 9.1 µM | 1% of 370,000 active | AID 652017; in the data active means activation above about 7.8%
DAX1 inh-1 – inhibitors of human orphan nuclear receptor DAX1 (NR0B1); P51843; HEK293 Gal4-DAX1 luciferase reporter, luminescence; inhibition, % at 6.75 µM; 0.99% of 340,000 active; AID 504766;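 active means inhibition above the mean over all tested compounds plus 3 SD, cut at about 4.2% in these data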;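 further: inhibition shows as a rise in luminescence from relieved DAX1 repression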
hgDAF12 agonist – hgDAF-12 agonism, primary luciferase screen; HEK293 GAL4-hgDAF12 UAS-luciferase reporter, agonist luminescence; normalized to butyrate control; activation, % at 6.8 µM; 1.8% of 370,000 active;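 active means activation above a cutoff set at the mean of all screened compounds plus 3 SD, cut at about 10% in these data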
ssDAF-12 act – activators of S. stercoralis DAF-12 nuclear receptor. HEK293 ssDAF-12/GRIP1 lit1-tk-luc reporter, luminescence; % of 3 µM dafachronic acid response. activation, % at 6.8 µM. 1% of 370,000 active. AID 652126;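 active means activation above the mean over all tested compounds plus 3 SD, cut at about 0.9% in these data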
hcDAF12 agonist – activators of H. contortus DAF-12 nuclear receptor. HEK293 hcDAF-12 lit1-tk-luc reporter, luminescence; 0% DMSO, 100% Δ7-dafachronic acid. activation, % at 6.8 µM. 1.4% of 370,000 active. AID 652067;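 active means activation above the mean of all tested compounds plus 3 SD, cut at about 5.5% in these data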
DAX1 inh-2 – blocks DAX1 repression of SF-1 activated StAR promoter. HEK293T StAR-luciferase reporter, SF-1/DAX-1 repression relief. inhibition, % at 6.8 µM. 1.1% of 370,000 active. AID 652010;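 active means inhibition above the mean over all tested compounds plus 3 SD, cut at about 3.6% in these data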;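 further: higher inhibition means more luminescence from relief of DAX-1 repression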
DAX1 inh confirm – NR0B1 (human) inhibition, confirmation | shares compounds with DAX1 inh-2 | HEK293T StAR-promoter luciferase reporter, SF-1/DAX-1 repression | inhibition, % at 6.8 µM | 87% of 2,400 active;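 active means inhibition above the average of every tested compound plus 3 SD, cut at about 3.8% in these data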;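 further: active compounds raise luminescence by relieving repression of the StAR reporter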
Target sequence (P51843 whole entry, looked up): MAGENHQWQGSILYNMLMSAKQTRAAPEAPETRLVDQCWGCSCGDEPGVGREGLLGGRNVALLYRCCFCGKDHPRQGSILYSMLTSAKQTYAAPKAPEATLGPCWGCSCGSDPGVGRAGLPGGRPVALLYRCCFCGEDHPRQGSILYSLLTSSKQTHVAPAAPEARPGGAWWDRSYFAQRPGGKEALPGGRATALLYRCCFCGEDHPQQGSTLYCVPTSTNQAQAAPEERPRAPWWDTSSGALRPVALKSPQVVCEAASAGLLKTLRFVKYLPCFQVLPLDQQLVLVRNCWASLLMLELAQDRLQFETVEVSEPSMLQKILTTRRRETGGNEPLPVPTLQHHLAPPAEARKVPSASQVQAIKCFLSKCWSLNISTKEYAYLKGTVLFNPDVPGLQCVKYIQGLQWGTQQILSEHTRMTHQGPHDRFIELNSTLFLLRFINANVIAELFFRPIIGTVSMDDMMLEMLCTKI
SF1 AF2mut Luc – counter-screen for DAX1 inhibitors: nonselective inhibitors with SF-1 AF2 mutant; shares compounds with DAX1 inh-2; HEK293 StAR-luciferase, luminescence; inhibition, % at 6.8 µM; 78% of 2,400 active;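 active means inhibition above the mean of all tested compounds plus 3 SD, cut at about 3% in these data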
Of the large screens only hits and unclear results are named; the others gave an inactive call (follow-up assays come after a bar, where shown). Hits are enriched below; roughly 4.8% of the tested compounds scored in any of these assays.

FC(F)(F)c1ccccc1Cc1c(-c2ccc(Cl)cc2)nc2ccc(Cl)cn12	hgDAF12 agonist 12, DAX1 inh-2 4.8 (no result: DAX1 inh-1) | DAX1 inh confirm 4.1 | SF1 AF2mut Luc 3.8
CC(=O)c1sc(Nc2ccc(Oc3ccccc3)cc2)nc1C	DAX1 inh-2 9.2 (no result: DAX1 inh-1) | DAX1 inh confirm 3.9 | SF1 AF2mut Luc inactive
Cc1ccc(NC(=O)c2cc(S(=O)(=O)N3CCCCC3)ccc2N2CCOCC2)c(C)c1	none
O=C(c1cc(COc2c(F)cccc2F)on1)N1CCCCCC1	SMARCA2 activ 7.9, DAX1 inh-2 4.8 | DAX1 inh confirm 4.6 | SF1 AF2mut Luc 3.0
Oc1ccc(C=NN=Cc2ccco2)c(O)c1	DAX1 inh-1 5.5, DAX1 inh-2 4.6 | DAX1 inh confirm 7.2 | SF1 AF2mut Luc 4.8
CCCCC(=O)NC(=S)NNC(=O)CC#N	DAX1 inh-2 4.7 | DAX1 inh confirm inactive | SF1 AF2mut Luc inactive
O=C1C=C(NCCc2ccccc2)C2(CCCCC2)O1	none
Nc1c(C(=O)Nc2ccc3c(c2)OCCO3)nnn1Cc1cccc(F)c1	DAX1 inh-2 7.7 | DAX1 inh confirm 9.4 | SF1 AF2mut Luc 5.3
Cc1ccc(N=C2NC(=O)CC(C(=O)Nc3ccc4c(c3)OCO4)S2)cc1 (centres undefined)	none
CSc1ccccc1OCc1cc(C(=O)N2CCCC(C)C2)no1 (centres undefined)	hgDAF12 agonist 12, DAX1 inh-2 6.5 | DAX1 inh confirm 8.3 | SF1 AF2mut Luc 4.0
Cc1ccc(NC(=O)CSc2ccc(S(=O)(=O)N3CCCC3)cn2)cc1F	DAX1 inh-2 5.9 | DAX1 inh confirm inactive | SF1 AF2mut Luc inactive
COc1ccc(CNC(=O)CN2C(=O)c3ccccc3C2=O)cc1	none
CCn1cc(Cl)c(C(=O)Nc2ccc3c(c2)OCCO3)n1	hgDAF12 agonist 13, DAX1 inh-2 6.1 | DAX1 inh confirm 9.7 | SF1 AF2mut Luc 5.5
CCOC(=O)N1CCN(C(=O)c2cc(COc3c(F)cccc3F)on2)CC1	hgDAF12 agonist 12, DAX1 inh-2 7.8 | DAX1 inh confirm 8.9 | SF1 AF2mut Luc 5.7
O=C(COC(=O)c1ccc(Cl)cc1[N+](=O)[O-])NCc1ccco1	none
COc1cc(C(=O)c2cc3c(cc2C)OCO3)cc(OC)c1OC	DAX1 inh-2 6.5 (no result: DAX1 inh-1) | DAX1 inh confirm 13 | SF1 AF2mut Luc inactive
Cc1ccccc1C(=O)NC1CCCCN(C)C1=O (centres undefined)	none (no result: DAX1 inh-1)
O=C(O)c1ccc(N/N=C/c2ccc(-c3cccc(Cl)c3)o2)cc1	DAX1 inh-1 7.2, hgDAF12 agonist 16, ssDAF-12 act 1.0, DAX1 inh-2 6.2 | DAX1 inh confirm 13 | SF1 AF2mut Luc 7.6
COc1ccc(Cc2nc3ccc(C(=O)N4CCCC4)cc3o2)cc1	hgDAF12 agonist 11, ssDAF-12 act 1.1, DAX1 inh-2 8.3 | DAX1 inh confirm 9.2 | SF1 AF2mut Luc 3.4
CCCCNC(=O)c1ccc(NC(=O)C2CCCO2)cc1 (centres undefined)	none
Cc1ccc(S(=O)(=O)Nc2cc3c4c(c2)CC(=O)N4CCC3)cc1	none
Cc1ccc(C)c(OCc2cc(C(=O)N3CCOCC3)no2)c1	DAX1 inh-2 5.7 | DAX1 inh confirm 5.3 | SF1 AF2mut Luc 4.7
O=C(NCCc1ccccc1)c1cc(=O)[nH]c2ccccc12	none
Cc1cccc(N(C)C(=O)CCS(=O)(=O)c2cc3c(cc2Cl)NC(=O)CO3)c1	none
CCOC(=O)CC[C@@]1(C(=O)OCC)C[C@@H](CC(=O)NCc2cccs2)C(=O)N2CCCC=C21	none (no result: DAX1 inh-1)
CCOc1ccc(NS(=O)(=O)c2ccc(C(=O)NCC(c3ccc(OC)cc3)N3CCCC3)cc2)cc1 (centres undefined)	DAX1 inh-2 7.5 | DAX1 inh confirm 7.0 | SF1 AF2mut Luc 4.9
CCN(C(=O)CN1C(=O)NC(c2ccccc2)(c2ccccc2)C1=O)c1ccccc1	none
O=C(O)c1ccc(N/N=C/c2ccc(-c3cc(Cl)ccc3Cl)o2)cc1	none
CN(C)c1ccc(C=Nc2ccccc2C(N)=O)cc1	ssDAF-12 act 1.9, hcDAF12 agonist 10, DAX1 inh-2 5.8 | DAX1 inh confirm 19 | SF1 AF2mut Luc 9.1
CCOC(=O)c1ccc(-n2c(=O)[nH]c3ccccc3c2=O)cc1	none
O=C(NCc1ccco1)C1CCCN(S(=O)(=O)c2ccc(F)cc2)C1 (centres undefined)	none (no result: DAX1 inh-1)
CCOc1ccc(NC(=O)C(=O)NCC2CCCN2CC)cc1 (centres undefined)	none
Cc1cccc(NC(=O)CSc2nc3sc(C)cc3c(=O)n2C)c1	none
CC(=O)c1sc(NC(=O)c2ccc(Br)o2)nc1C	ssDAF-12 act 2.1, DAX1 inh-2 4.6 | DAX1 inh confirm 4.1 | SF1 AF2mut Luc 5.4
Cc1ccc2nc(-c3ccc(Cl)cc3)c(CC3CCCCC3)n2c1	hgDAF12 agonist 23, hcDAF12 agonist 7.4, DAX1 inh-2 6.2 (no result: DAX1 inh-1) | DAX1 inh confirm 5.3 | SF1 AF2mut Luc 4.9
CC(C)c1ccc(/C=C2\SC(=O)N(CC(=O)NCCCn3ccnc3)C2=O)cc1	hgDAF12 agonist 11, DAX1 inh-2 6.8 | DAX1 inh confirm 6.2 | SF1 AF2mut Luc 6.5
COc1ccc(C(=O)CCC(=O)NCCc2c[nH]c3ccccc23)cc1OC	none
CCOc1ccccc1NC(C)C(=O)NC(=O)NC1CCCCC1 (centres undefined)	none
CCN(CC)CCCn1c2c(c(SCC(=O)Nc3ccc(F)c(F)c3)nc1=O)CCC2	DAX1 inh-2 4.7 | DAX1 inh confirm inactive | SF1 AF2mut Luc inactive
CN(C)c1ccc(NC(=O)c2cnsn2)cc1	DAX1 inh-2 6.3 | DAX1 inh confirm 7.4 | SF1 AF2mut Luc inactive
Cc1nc2ccc(NC(=O)C3=NN(C)C(=O)CC3)cc2s1	DAX1 inh-2 7.5 | DAX1 inh confirm inactive | SF1 AF2mut Luc 3.4
CC(C)Oc1cccc(C(=O)NC(=S)Nc2cccnc2)c1	none
Cc1ccc(-c2nc3ccc(C)cn3c2Cc2ccccc2C(F)(F)F)cc1	hgDAF12 agonist 12, DAX1 inh-2 5.7 (no result: DAX1 inh-1) | DAX1 inh confirm 5.0 | SF1 AF2mut Luc 4.1
COc1ccccc1N1Cc2ccc(OC)c(OC)c2C1=O	none
Cc1cc(C)c(NC(=O)Nc2ccc3c(c2)OCO3)c(C)c1	DAX1 inh-2 4.7 | DAX1 inh confirm inactive | SF1 AF2mut Luc 3.4
COc1ccc(CN(C)C(=O)[C@H]2O[C@@H](n3ccc(=O)[nH]c3=O)[C@H](O)[C@@H]2O)cc1OC	DAX1 inh-2 4.7 (no result: DAX1 inh-1) | DAX1 inh confirm inactive | SF1 AF2mut Luc inactive
COc1ccc(NC(=S)NC(=O)c2ccccc2)cn1	hgDAF12 agonist 13, DAX1 inh-2 4.6 | DAX1 inh confirm inactive | SF1 AF2mut Luc 4.3
CC/C(=N\Nc1ccccc1[N+](=O)[O-])c1ccc(O)cc1	none (no result: DAX1 inh-1)
CCCOc1ccc(/C=N/Nc2ccccn2)cc1OC	none
O=C(CN1C(=O)NC2(CCCC2)C1=O)N1CCCSC1=Nc1ccccc1	none
